Results from article PMC5540273 (PLoS ONE, 2017).
Several values for one entry are separate records, joined by “and”; a condition that tells them apart may be missing. Equal values may be shown once. Read-outs that look alike come from different tables or passages of the source.

Experiments:
Conditions in all cases: n = 1
AAK1 = test system: AAK1
ABL1-nonphosphorylated = test system: ABL1-nonphosphorylated
ABL1-phosphorylated = test system: ABL1-phosphorylated
ABL2 = test system: ABL2
ACVR1B = test system: ACVR1B
ACVR1 = test system: ACVR1
ACVR2A = test system: ACVR2A
[1] = concentration: 1 μM,replicates: in singlicate, 1 µM
[2] = concentration: 1 μM, replicates: in singlicate
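Also: KINOMEscan kinase panel screen.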

## CSc1nn2c(=O)cc(N3CCOCC3)nc2n1Cc1cccc(C(F)(F)F)c1C [GSK2363608]
AAK1; [1]
  %Inh: 3% and 25%
ABL1-nonphosphorylated; [2]
  %Inh: 0%
ABL1-phosphorylated; [2]
  %Inh: 0%
ABL2; [1]
  %Inh: 5% and 17%
ACVR1B; [2]
  %Inh: 0%
ACVR1; [1]
  %Inh: 0% and 14%
ACVR2A; [2]
  %Inh: 0%

## COc1cc(Nc2nccc(N3CCC(NC(=O)Nc4cc(C)ccc4C)C3)n2)cc(OC)c1OC (centres unmarked) [GSK1379762]
AAK1; [2]
  %Inh: 46%
ABL1-nonphosphorylated; [2]
  %Inh: 0%
ABL1-phosphorylated; [2]
  %Inh: 0%
ABL2; [2]
  %Inh: 22%
ACVR1B; [2]
  %Inh: 0%
ACVR1; [2]
  %Inh: 12%
ACVR2A; [2]
  %Inh: 0%

## O=C(O)COc1ncnc2cc(-c3ccc4[nH]ncc4c3)sc12
AAK1; [2]
  %Inh: 52%
ABL1-nonphosphorylated; [2]
  %Inh: 33%
ABL1-phosphorylated; [2]
  %Inh: 7%
ABL2; [2]
  %Inh: 0%
ACVR1B; [2]
  %Inh: 31%
ACVR1; [2]
  %Inh: 1%
ACVR2A; [2]
  %Inh: 4%

## Cc1c(Cn2ccn3c(=O)cc(N4CCOCC4)nc23)cccc1C(F)(F)F [GSK2289044]
AAK1; [2]
  %Inh: 16%
ABL1-nonphosphorylated; [2]
  %Inh: 0%
ABL1-phosphorylated; [2]
  %Inh: 0%
ABL2; [2]
  %Inh: 0%
ACVR1B; [2]
  %Inh: 0%
ACVR1; [2]
  %Inh: 3%
ACVR2A; [2]
  %Inh: 0%

## Cc1ccc(C(=O)Nc2ccc(Nc3ccnc4cc(-c5ccccn5)ccc34)cc2O)cc1.Cl [GW440146]
AAK1; [2]
  %Inh: 4%
ABL1-nonphosphorylated; [2]
  %Inh: 68%
ABL1-phosphorylated; [2]
  %Inh: 31%
ABL2; [2]
  %Inh: 18%
ACVR1B; [2]
  %Inh: 0%
ACVR1; [2]
  %Inh: 0%
ACVR2A; [2]
  %Inh: 0%

## Cc1cccc(-c2nc(Nc3cccc(C(N)=O)c3)c3ccccc3n2)n1 [GW876019]
AAK1; [2]
  %Inh: 0%
ABL1-nonphosphorylated; [2]
  %Inh: 25%
ABL1-phosphorylated; [2]
  %Inh: 20%
ABL2; [2]
  %Inh: 15%
ACVR1B; [2]
  %Inh: 83%
ACVR1; [2]
  %Inh: 0%
ACVR2A; [2]
  %Inh: 12%

## COc1cc2ncn(-c3cc(OCC4CCCO4)c(C(N)=O)s3)c2cc1OC (centres unmarked) [GSK204607]
AAK1; [2]
  %Inh: 17%
ABL1-nonphosphorylated; [2]
  %Inh: 0%
ABL1-phosphorylated; [2]
  %Inh: 0%
ABL2; [2]
  %Inh: 0%
ACVR1B; [2]
  %Inh: 0%
ACVR1; [2]
  %Inh: 46%
ACVR2A; [2]
  %Inh: 0%

## Clc1cc(Cl)cc(Nc2ccnc(Nc3cc(Cl)cc(Cl)c3)n2)c1 [GSK175726]
AAK1; [2]
  %Inh: 0%
ABL1-nonphosphorylated; [2]
  %Inh: 68%
ABL1-phosphorylated; [2]
  %Inh: 51%
ABL2; [2]
  %Inh: 29%
ACVR1B; [2]
  %Inh: 28%
ACVR1; [2]
  %Inh: 58%
ACVR2A; [2]
  %Inh: 0%

## O=S(=O)(c1ccc(-c2ccnc3[nH]ccc23)cc1)N1CCCC1 [GSK846226]
AAK1; [2]
  %Inh: 60%
ABL1-nonphosphorylated; [2]
  %Inh: 0%
ABL1-phosphorylated; [2]
  %Inh: 0%
ABL2; [2]
  %Inh: 0%
ACVR1B; [2]
  %Inh: 0%
ACVR1; [2]
  %Inh: 24%
ACVR2A; [2]
  %Inh: 0%

## CCn1c(-c2cccnc2O)nc2cnccc21 [SB-736715]
AAK1; [2]
  %Inh: 0%
ABL1-nonphosphorylated; [2]
  %Inh: 43%
ABL1-phosphorylated; [2]
  %Inh: 0%
ABL2; [2]
  %Inh: 4%
ACVR1B; [2]
  %Inh: 0%
ACVR1; [2]
  %Inh: 0%
ACVR2A; [2]
  %Inh: 0%

## Cc1cccc(-c2nc(C)cc(Nc3ccncc3)n2)n1 [GSK257997]
AAK1; [2]
  %Inh: 99.8%
ABL1-nonphosphorylated; [2]
  %Inh: 0%
ABL1-phosphorylated; [2]
  %Inh: 0%
ABL2; [2]
  %Inh: 6%
ACVR1B; [2]
  %Inh: 78%
ACVR1; [2]
  %Inh: 15%
ACVR2A; [2]
  %Inh: 0%

## CS(=O)(=O)c1ccc(-c2nc3n(c2-c2ccncc2)CCC3)cc1 [SKF-105942]
AAK1; [2]
  %Inh: 14%
ABL1-nonphosphorylated; [2]
  %Inh: 0%
ABL1-phosphorylated; [2]
  %Inh: 8%
ABL2; [2]
  %Inh: 9%
ACVR1B; [2]
  %Inh: 0%
ACVR1; [2]
  %Inh: 10%
ACVR2A; [2]
  %Inh: 0%

## COc1ccc2nc(-c3cccc(C)n3)nc(Nc3ccncc3)c2c1 [GSK204919]
AAK1; [2]
  %Inh: 0%
ABL1-nonphosphorylated; [2]
  %Inh: 0%
ABL1-phosphorylated; [2]
  %Inh: 0%
ABL2; [2]
  %Inh: 12%
ACVR1; [2]
  %Inh: 0%
ACVR2A; [2]
  %Inh: 0%

## Cc1ccc(NC(=O)Nc2cccc(C(F)(F)F)c2)cc1 [GSK955403]
AAK1; 1 µM
  %Inh: 26%
ABL1-nonphosphorylated; 1 µM
  %Inh: 49%
ABL1-phosphorylated; 1 µM
  %Inh: 23%
ABL2; 1 µM
  %Inh: 3%
ACVR1B; 1 µM
  %Inh: 85%
ACVR1; 1 µM
  %Inh: 10%
ACVR2A; 1 µM
  %Inh: 2%

## CC1=C(C(=O)Nc2cc3cn[nH]c3cc2F)C(c2ccc(C(F)(F)F)cc2)CC(=O)N1 (centres unmarked) [GSK429286]
AAK1; [2]
  %Inh: 0%
ABL1-nonphosphorylated; [2]
  %Inh: 0%
ABL1-phosphorylated; [2]
  %Inh: 0%
ABL2; [2]
  %Inh: 19%
ACVR1B; [2]
  %Inh: 0%
ACVR1; [2]
  %Inh: 0%
ACVR2A; [2]
  %Inh: 83%

## Cc1cc(N2Cc3ccccc3C2)nc(Nc2ccc(S(=O)(=O)N3CCOCC3)cc2)n1.Cl [GSK1669917]
AAK1; [2]
  %Inh: 1%
ABL1-nonphosphorylated; [2]
  %Inh: 0%
ABL1-phosphorylated; [2]
  %Inh: 0%
ABL2; [2]
  %Inh: 0%
ACVR1B; [2]
  %Inh: 0%
ACVR1; [2]
  %Inh: 2%
ACVR2A; [2]
  %Inh: 0%

## O=C(Nc1n[nH]c2nc(-c3nccs3)c(Br)cc12)C1CC1 [SB-742251]
AAK1; [2]
  %Inh: 15%
ABL1-nonphosphorylated; [2]
  %Inh: 0%
ABL1-phosphorylated; [2]
  %Inh: 22%
ABL2; [2]
  %Inh: 7%
ACVR1B; [2]
  %Inh: 0%
ACVR1; [2]
  %Inh: 6%
ACVR2A; [2]
  %Inh: 0%

## Fc1cccc(COc2nnc(-c3ccc4c(c3)CCO4)o2)c1
AAK1; [2]
  %Inh: 26%
ABL1-nonphosphorylated; [2]
  %Inh: 25%
ABL1-phosphorylated; [2]
  %Inh: 0%
ABL2; [2]
  %Inh: 22%
ACVR1B; [2]
  %Inh: 0%
ACVR1; [2]
  %Inh: 0%
ACVR2A; [2]
  %Inh: 0%
